This passage reports binding signal results from PMC7862700, “An all-to-all approach to the identification of sequence-specific readers for epigenetic DNA modifications on cytosine”.

Common to all, as to experiment: DAPPL (digital affinity profiling via proximity ligation, sequencing); 10 mM Tris-HCl pH 7.5, 50 mM NaCl, 1 mM DTT, 4% glycerol, room temperature, 30 min; GST-TFs on glutathione beads, 16-mer random dsDNA library, 0.1% formaldehyde crosslink after washing; high values mean tight binding
The target in one assay is T1, FEV (Homo sapiens, UniProt Q99581 1-238).
T1 sequence: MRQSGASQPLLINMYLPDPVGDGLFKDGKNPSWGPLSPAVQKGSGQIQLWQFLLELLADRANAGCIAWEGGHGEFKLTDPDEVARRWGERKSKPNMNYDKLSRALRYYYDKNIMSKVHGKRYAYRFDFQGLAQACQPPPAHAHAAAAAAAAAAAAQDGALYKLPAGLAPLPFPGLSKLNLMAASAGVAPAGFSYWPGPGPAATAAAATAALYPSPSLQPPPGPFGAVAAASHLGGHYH
As to conditions: protein: recombinant; tags: N-terminal GST; dsDNA, one strand shown. The essentials: (§1)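 A tag-only sample was pooled with DNA-barcoded human transcription factors that had been expressed in yeast as GST fusions and captured on glutathione beads. The pools were incubated for 30 min at room temperature with 200 nmole of a random double-stranded 16-mer DNA library in Tris/NaCl/DTT/glycerol buffer, then washed, crosslinked with 0.1% formaldehyde, proximity-ligated (BsaI/T4 ligase, 1 h, 37 °C), PCR-amplified and sequenced on an Illumina NextSeq500. Binding signal is each hexamer's read frequency for a factor divided by its frequency for the tag-only sample.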

The target in another assay is ETV5 (Homo sapiens, UniProt P41161 1-510). As to conditions: protein: recombinant; tags: N-terminal GST; dsDNA, one strand shown. The essentials: as §1
In a further assay the target is HSF1 (Homo sapiens, UniProt Q00613 1-529). As to conditions: protein: recombinant; tags: N-terminal GST; chain copies: 3; dsDNA, one strand shown. The essentials: as §1
Another assay deals with T2, SPIC (Homo sapiens, UniProt Q8N5J4 1-248).
T2 sequence: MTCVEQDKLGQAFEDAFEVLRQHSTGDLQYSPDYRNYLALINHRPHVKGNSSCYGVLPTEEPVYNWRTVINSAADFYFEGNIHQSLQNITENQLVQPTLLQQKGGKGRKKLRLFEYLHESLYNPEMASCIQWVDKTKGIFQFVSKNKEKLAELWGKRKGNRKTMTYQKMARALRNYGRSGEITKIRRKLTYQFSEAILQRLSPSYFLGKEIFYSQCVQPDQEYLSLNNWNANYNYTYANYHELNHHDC
As to conditions: protein: recombinant; tags: N-terminal GST; dsDNA, one strand shown. The essentials: as §1

Another assay deals with ELF4 (Homo sapiens, UniProt Q99607 1-663). As to conditions: protein: recombinant; tags: N-terminal GST; dsDNA, one strand shown. The essentials:
as §1

Another assay concerns the target T3, ELK4 (Homo sapiens, UniProt P28324-2 1-405).
T3 sequence: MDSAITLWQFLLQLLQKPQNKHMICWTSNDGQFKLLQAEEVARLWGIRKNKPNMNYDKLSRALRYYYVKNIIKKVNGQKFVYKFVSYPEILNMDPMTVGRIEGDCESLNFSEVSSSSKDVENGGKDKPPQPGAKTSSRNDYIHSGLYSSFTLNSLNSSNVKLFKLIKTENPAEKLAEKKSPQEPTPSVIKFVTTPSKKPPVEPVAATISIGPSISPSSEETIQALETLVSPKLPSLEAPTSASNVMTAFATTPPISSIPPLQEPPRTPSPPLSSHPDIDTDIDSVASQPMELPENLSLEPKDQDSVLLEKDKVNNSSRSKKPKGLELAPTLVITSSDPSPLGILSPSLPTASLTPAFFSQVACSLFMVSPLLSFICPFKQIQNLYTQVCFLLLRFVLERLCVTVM
As to conditions: protein: recombinant; tags: N-terminal GST; dsDNA, one strand shown. The essentials: as §1

The next assay concerns the target T4, ETV2 (Homo sapiens, UniProt O00321 1-342).
T4 sequence: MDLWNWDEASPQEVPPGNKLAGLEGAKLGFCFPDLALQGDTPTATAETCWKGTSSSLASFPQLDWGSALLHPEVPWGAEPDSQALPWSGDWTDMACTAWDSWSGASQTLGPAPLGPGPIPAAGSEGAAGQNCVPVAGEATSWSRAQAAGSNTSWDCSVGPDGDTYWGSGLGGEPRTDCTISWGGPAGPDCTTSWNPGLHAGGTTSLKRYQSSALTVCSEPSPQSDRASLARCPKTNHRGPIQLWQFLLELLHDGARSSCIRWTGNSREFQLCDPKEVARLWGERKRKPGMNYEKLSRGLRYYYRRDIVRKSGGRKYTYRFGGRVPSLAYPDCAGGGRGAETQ
As to conditions: protein: recombinant; tags: N-terminal GST; dsDNA, one strand shown. The essentials: as §1

The target in another assay is T5, ELF3 (Homo sapiens, UniProt P78545 1-371).
T5 sequence: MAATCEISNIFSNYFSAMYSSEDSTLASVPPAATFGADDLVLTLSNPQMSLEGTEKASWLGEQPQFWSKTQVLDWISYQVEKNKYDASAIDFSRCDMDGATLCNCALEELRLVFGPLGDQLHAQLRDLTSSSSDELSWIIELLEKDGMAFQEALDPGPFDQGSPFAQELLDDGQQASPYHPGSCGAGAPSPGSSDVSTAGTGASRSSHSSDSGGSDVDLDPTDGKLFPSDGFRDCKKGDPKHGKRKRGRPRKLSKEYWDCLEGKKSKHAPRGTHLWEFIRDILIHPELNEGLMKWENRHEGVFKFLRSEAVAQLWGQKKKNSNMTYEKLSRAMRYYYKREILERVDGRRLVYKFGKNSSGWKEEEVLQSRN
As to conditions: protein: recombinant; tags: N-terminal GST; dsDNA, one strand shown. The essentials: as §1

For a further assay, the target named is CRX (Homo sapiens, UniProt O43186 1-299). As to conditions: protein: recombinant; tags: N-terminal GST; dsDNA, one strand shown. The essentials:
as §1

The target in a further assay is ETV1 (Homo sapiens, UniProt P50549 1-477). As to conditions: protein: recombinant; tags: N-terminal GST; dsDNA, one strand shown. The essentials:
as §1

The next assay has as its target T6, ERF (Homo sapiens, UniProt P50548 1-548).
T6 sequence: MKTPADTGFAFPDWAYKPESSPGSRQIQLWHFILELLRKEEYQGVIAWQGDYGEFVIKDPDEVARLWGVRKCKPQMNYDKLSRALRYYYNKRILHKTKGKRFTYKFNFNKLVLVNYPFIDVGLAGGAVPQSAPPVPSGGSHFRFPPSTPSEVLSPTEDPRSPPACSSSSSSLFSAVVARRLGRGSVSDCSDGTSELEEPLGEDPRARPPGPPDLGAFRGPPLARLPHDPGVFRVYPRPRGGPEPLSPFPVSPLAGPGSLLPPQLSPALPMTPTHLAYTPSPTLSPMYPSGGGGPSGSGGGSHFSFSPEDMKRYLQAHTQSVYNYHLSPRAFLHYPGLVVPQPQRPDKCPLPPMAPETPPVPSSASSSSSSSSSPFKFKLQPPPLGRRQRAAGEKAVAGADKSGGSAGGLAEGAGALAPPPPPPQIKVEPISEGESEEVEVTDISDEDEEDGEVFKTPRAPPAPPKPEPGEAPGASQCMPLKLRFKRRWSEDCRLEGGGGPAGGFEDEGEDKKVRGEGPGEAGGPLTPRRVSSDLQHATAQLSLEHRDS
As to conditions: protein: recombinant; tags: N-terminal GST; dsDNA, one strand shown. The essentials: as §1

The target in the next assay is T7, ETV3L (Homo sapiens, UniProt Q6ZN32 1-361).
T7 sequence: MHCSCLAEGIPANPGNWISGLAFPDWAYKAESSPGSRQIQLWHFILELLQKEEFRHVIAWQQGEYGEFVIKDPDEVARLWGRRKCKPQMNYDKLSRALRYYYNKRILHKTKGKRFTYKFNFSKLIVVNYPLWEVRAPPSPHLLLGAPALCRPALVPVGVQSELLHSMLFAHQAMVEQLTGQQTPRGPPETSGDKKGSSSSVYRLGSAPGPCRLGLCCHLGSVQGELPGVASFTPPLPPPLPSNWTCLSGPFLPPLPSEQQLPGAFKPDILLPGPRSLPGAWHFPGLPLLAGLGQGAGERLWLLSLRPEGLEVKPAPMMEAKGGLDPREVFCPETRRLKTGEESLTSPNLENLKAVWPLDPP
As to conditions: protein: recombinant; tags: N-terminal GST; dsDNA, one strand shown. The essentials: as §1

In another assay the target is T8, ETS2 (Homo sapiens, UniProt P15036 1-469).
T8 sequence: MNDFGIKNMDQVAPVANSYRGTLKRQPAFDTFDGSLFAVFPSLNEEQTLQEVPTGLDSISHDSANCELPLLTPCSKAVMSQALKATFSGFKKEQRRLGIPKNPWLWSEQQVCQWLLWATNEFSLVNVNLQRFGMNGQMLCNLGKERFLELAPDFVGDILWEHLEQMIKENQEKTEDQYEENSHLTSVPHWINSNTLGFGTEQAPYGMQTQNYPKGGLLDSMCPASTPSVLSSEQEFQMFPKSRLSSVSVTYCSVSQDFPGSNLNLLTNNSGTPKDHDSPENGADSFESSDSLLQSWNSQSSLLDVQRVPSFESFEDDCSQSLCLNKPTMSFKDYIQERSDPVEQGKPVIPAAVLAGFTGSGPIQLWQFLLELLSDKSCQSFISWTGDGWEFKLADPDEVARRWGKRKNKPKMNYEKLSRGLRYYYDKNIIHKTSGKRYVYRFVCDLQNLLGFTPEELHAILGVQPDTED
As to conditions: protein: recombinant; tags: N-terminal GST; dsDNA, one strand shown. The essentials: as §1

The target in a further assay is T9, SPDEF (Homo sapiens, UniProt O95238 1-335).
T9 sequence: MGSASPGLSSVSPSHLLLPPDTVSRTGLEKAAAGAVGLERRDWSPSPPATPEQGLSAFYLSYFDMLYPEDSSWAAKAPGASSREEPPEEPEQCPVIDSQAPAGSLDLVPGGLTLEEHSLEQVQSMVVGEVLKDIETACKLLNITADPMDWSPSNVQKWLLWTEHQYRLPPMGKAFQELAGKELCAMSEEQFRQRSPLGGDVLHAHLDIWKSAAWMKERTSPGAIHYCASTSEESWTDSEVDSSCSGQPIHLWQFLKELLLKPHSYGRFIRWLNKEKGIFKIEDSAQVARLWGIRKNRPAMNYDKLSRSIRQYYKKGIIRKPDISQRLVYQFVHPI
As to conditions: protein: recombinant; tags: N-terminal GST; dsDNA, one strand shown. The essentials:
as §1

A further assay deals with T10, ETV7 (Homo sapiens, UniProt Q9Y603 1-341).
T10 sequence: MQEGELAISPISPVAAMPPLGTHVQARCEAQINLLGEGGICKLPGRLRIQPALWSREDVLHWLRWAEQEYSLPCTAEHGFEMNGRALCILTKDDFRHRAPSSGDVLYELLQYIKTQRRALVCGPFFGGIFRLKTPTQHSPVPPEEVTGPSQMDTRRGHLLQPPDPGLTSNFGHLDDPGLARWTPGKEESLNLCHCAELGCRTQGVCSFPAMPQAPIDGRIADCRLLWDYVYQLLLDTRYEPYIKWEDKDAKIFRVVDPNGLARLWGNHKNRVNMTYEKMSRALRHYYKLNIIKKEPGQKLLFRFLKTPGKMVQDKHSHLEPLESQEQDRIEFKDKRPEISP
As to conditions: protein: recombinant; tags: N-terminal GST; dsDNA, one strand shown. The essentials: as §1

The next assay deals with T11, ELF5 (Homo sapiens, UniProt Q9UKW6-2 1-255).
T11 sequence: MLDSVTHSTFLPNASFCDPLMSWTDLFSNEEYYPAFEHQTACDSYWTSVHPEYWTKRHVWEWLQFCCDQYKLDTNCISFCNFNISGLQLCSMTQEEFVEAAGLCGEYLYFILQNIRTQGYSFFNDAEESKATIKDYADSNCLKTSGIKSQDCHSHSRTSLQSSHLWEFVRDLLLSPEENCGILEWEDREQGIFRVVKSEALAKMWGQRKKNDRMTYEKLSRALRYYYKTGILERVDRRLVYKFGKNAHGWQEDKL
As to conditions: protein: recombinant; tags: N-terminal GST; dsDNA, one strand shown. The essentials:
as §1

In the next assay the target is T12, ETV3 (Homo sapiens, UniProt P41162-2 1-143).
T12 sequence: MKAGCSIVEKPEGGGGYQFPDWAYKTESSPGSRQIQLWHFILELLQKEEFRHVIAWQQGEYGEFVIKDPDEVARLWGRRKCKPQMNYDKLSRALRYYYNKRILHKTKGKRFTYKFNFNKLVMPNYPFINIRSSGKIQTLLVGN
As to conditions: protein: recombinant; tags: N-terminal GST; dsDNA, one strand shown. The essentials: as §1

The target of another assay is ETV6 (Homo sapiens, UniProt P41212 1-452). As to conditions: protein: recombinant; tags: N-terminal GST; dsDNA, one strand shown. The essentials:
as §1

Chain of ETV6 (P41212 whole entry): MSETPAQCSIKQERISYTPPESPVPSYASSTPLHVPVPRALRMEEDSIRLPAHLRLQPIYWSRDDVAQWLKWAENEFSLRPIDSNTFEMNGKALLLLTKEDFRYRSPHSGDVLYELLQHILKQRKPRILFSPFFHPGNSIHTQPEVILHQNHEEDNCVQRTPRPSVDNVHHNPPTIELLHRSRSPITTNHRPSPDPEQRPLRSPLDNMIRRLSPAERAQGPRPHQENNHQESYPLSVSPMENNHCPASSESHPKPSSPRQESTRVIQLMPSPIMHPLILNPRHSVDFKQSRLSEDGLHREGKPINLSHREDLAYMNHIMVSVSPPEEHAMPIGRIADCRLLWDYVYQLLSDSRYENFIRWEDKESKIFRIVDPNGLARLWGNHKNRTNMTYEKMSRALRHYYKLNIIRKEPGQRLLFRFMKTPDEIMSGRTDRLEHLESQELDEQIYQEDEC
Chain of CRX (O43186 whole entry): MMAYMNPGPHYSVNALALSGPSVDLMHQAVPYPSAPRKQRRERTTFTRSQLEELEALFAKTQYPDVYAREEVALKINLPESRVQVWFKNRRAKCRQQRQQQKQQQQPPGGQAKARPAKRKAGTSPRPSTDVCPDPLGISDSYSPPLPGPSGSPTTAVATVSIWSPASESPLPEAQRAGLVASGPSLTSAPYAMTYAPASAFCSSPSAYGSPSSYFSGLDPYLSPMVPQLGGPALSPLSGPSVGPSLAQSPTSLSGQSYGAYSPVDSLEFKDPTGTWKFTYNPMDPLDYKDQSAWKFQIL
Chain of ETV5 (P41161 whole entry): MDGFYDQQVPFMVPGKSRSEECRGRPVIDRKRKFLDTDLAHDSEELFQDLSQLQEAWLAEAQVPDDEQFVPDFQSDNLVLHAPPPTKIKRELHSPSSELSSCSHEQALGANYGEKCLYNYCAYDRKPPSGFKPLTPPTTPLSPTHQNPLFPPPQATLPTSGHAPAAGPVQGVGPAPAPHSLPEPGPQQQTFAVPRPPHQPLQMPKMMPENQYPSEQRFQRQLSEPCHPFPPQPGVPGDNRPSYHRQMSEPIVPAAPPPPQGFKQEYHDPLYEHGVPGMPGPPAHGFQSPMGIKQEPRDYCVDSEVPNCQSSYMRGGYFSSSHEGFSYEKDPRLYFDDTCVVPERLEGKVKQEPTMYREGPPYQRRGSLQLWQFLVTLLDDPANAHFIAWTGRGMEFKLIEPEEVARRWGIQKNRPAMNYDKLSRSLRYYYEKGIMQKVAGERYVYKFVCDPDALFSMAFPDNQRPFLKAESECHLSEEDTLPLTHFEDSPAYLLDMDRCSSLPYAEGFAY
Chain of ETV1 (P50549 whole entry): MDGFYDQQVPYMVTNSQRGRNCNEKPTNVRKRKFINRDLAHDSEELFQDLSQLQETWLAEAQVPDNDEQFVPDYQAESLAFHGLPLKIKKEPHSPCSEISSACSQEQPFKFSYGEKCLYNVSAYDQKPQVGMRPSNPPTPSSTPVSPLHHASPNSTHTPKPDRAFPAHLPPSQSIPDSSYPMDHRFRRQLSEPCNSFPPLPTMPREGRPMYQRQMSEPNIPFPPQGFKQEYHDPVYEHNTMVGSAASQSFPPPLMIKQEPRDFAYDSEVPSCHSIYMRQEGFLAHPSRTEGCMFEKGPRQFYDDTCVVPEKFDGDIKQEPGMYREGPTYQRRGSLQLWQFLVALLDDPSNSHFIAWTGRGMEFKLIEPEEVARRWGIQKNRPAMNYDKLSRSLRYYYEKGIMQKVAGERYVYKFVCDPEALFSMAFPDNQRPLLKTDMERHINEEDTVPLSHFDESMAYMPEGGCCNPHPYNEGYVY
Chain of ELF4 (Q99607 whole entry): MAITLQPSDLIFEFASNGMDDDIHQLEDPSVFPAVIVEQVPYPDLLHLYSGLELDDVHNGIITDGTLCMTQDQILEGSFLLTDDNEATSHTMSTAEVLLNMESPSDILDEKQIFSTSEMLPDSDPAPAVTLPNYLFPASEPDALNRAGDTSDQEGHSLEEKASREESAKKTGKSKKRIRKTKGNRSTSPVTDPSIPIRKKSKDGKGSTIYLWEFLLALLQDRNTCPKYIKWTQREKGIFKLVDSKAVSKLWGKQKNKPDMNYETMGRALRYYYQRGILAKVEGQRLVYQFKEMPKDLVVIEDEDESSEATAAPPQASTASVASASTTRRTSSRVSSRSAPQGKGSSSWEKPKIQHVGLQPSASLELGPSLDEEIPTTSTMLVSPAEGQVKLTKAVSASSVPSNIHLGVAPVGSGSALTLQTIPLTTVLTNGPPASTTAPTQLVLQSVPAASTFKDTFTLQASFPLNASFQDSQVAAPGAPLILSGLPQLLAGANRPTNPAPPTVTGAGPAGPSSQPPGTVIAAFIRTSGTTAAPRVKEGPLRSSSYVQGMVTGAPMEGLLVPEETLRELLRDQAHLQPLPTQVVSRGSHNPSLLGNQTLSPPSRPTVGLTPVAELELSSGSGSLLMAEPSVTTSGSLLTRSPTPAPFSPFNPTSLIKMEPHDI
Chain of HSF1 (Q00613 whole entry): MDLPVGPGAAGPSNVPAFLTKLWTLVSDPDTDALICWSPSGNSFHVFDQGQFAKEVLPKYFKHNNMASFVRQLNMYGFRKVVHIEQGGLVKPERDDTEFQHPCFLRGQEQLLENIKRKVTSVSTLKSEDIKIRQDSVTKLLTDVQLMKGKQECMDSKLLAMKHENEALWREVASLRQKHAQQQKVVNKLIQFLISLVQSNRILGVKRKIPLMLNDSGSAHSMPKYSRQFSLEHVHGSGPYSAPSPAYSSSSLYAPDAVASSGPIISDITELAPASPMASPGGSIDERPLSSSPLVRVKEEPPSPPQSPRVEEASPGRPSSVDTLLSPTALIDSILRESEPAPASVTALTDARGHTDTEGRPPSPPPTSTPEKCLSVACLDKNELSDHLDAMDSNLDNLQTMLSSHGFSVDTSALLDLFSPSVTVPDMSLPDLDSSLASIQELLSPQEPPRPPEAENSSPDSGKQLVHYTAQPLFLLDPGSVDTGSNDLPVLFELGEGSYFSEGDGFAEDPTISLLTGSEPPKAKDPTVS

Regarding TTATGC, the binding signal with FEV was 1.24 fold enrichment (6-mer frequency, TF over GST control); with ETV5, 1.3 fold enrichment (6-mer frequency, TF over GST control); with HSF1, 1.58 fold enrichment (6-mer frequency, TF over GST control); in the assay with SPIC, 1.55 fold enrichment (6-mer frequency, TF over GST control); in the assay with ELF4 it was 1.31 fold enrichment (6-mer frequency, TF over GST control); in the assay with ELK4, 1.33 fold enrichment (6-mer frequency, TF over GST control). In addition, the binding signal with ETV2 was 1.22 fold enrichment (6-mer frequency, TF over GST control); in the assay with ELF3 it was 1.48 fold enrichment (6-mer frequency, TF over GST control); with CRX, 2.28 fold enrichment (6-mer frequency, TF over GST control); with ETV1 it was 1.32 fold enrichment (6-mer frequency, TF over GST control); in the assay with ERF, 1.16 fold enrichment (6-mer frequency, TF over GST control); in the assay with ETV3L, 1.33 fold enrichment (6-mer frequency, TF over GST control). The binding signal was 1.28 fold enrichment (6-mer frequency, TF over GST control) with ETS2; 1.37 fold enrichment (6-mer frequency, TF over GST control) with SPDEF; 1.44 fold enrichment (6-mer frequency, TF over GST control) in the assay with ETV7; 1.29 fold enrichment (6-mer frequency, TF over GST control) in the assay with ELF5; 1.34 fold enrichment (6-mer frequency, TF over GST control) in the assay with ETV3; 1.31 fold enrichment (6-mer frequency, TF over GST control) with ETV6.
